PubChem BioAssay (NCATS)
Records with an inconclusive call do not appear. Entries that show only a call come without a potency. Active and inactive are the calls of the source. The call rests on the fitted dose curve; in most records, active means well fitted inhibition curve with a large enough effect; inconclusive means small, poorly fitted or top-dose-only effect; inactive means flat fitted curve, though single readings scatter.

Assay: qHTS for Inhibitors of Plasmodium falciparum (HB3) proliferation (AID 504318); further: nearly all actives have a fitted effect of over 60% in size
Settings: P. falciparum HB3 in erythrocytes, SYBR Green DNA, 72 h; series mostly up to 7.21 µM
Description: Plasmodium falciparum is a virulent malarial parasite that kills 1-2 million people worldwide each year. Malaria not only inflicts tremendous suffering and morbidity on the human population, but has dramatically influenced the course of civilization with profound sociological and economic implications (Shah, S. 2010). Transmitted by mosquitoes, the sporozoite form of the parasite enters the blood stream to infect hepatocytes, where they become merozoites that infect red blood cells (erythrocytes). Within erythrocytes, merozoites begin a […] cycle of growth and division, after which the parasite is released to infect new red blood cells. Gametocytes, which form within erythrocytes as well, circulate in the bloodstream and are ingested by the mosquito, thereby completing the life cycle (see CDC website). To profile malarial lines for differential chemical responses and to identify inhibitors of malarial growth, an assay that measures P. falciparum growth and replication within erythrocytes was employed. This assay uses a DNA binding fluorescent dye (SYBR Green) to detect parasite DNA following cell lysis. Because mature erythrocytes lack DNA, only Plasmodium-derived DNA is detected. The P. falciparum line cp250, derived from a malarial isolate from Cambodia, (Mu, J., et al. 2010) was added to the panel of lines, Dd2, HB3, 7G8 and GB4 in this study. Laboratory of Assay Development and Screening Technology [ADST] and NIH Chemical Genomics Center [NCGC] Boston University, Chemistry Department, Center for Chemical Methodology and Library Development [CMLD-BU] NIH National Institute of Allergy and Infectious Diseases [NIAID]
ADST Assay Protocol Summary: The 1536-well SYBR Green viability assay was based on the method of Bennett et al (2004) and described previously in 1536-well format (Yuan J., et al. 2009). For screening 3 ul culture medium was dispensed into 1536 well black clear bottom plates (Aurora Biotechnologies) using a Multidrop Combi (Thermo Fisher Scientific Inc.), 23 nL compounds in DMSO were added by a pin transfer (Cleveland, P.H. and Koutz, P.J, 2005) using a pin tool-based delivery system (Kalypsys), and 5 ul of erythrocytes infected with P. falciparum one of five lines (cp250, Dd2, HB3, 7G8 or GB4, 0.3% parasitemia, 2.5% hematocrit final concentration) were added. The plates were incubated at 37C in a humidified incubator in 5% CO2 for 72 h, and 2 ul lysis buffer (20 mM Tris HCl, 10 mM EDTA, 0.16% saponin, 1.6% triton X, 10X SYBR Green I (supplied as 10,000X final concentration by Invitrogen) was added to each well. The plates were mixed for 25 sec with gentle shaking and incubated overnight at room temperature in the dark. The following morning, fluorescence intensity at 485(14) nm excitation and 535(25) nm emission wavelengths was measured on an EnVision (Perkin Elmer) plate reader. Plate reads were normalized relative to the control inhibitor (0.29 uM artemisinin) and vehicle (DMSO) wells present on each plate and then corrected by an algorithm using vehicle-only control plates at the beginning and end of the compound plate stack. References Shah, S. (2010). The Fever: how malaria has ruled humankind for 500,000 years. New York, Sarah Crichton Books. CDC web site, http://www.cdc.gov/malaria/about/biology/index.html Mu, J., Myers, R.A., Jiang, H., Liu, S., Ricklefs, S., Waisberg, M., Chotivanich, K., Wilairatana, P., Krudsood, S., White, N.J., et Plasmodium falciparum genome-wide scans for positive selection, recombination hot spots and resistance to antimalarial drugs Nature Genetics 2010, 42, pp 268-271 Bennett TN, Paguio, M., Gligorijevic, B., Seudieu, C., Kosar, A. D., Davidson, E., and Roepe, P. D. Novel, rapid, and inexpensive cell-based quantification of antimalarial drug efficacy Antimicrobial Agents Chemother. 2004, 48(5): pp 1807-10 Yuan J, Johnson RL, Huang RL, Wichterman J, Jiang HY, Hayton K, Fidock DA, Wellems TE, Inglese J, Austin CP, Su XZ. […]
Potency means the concentration at half of the fitted maximal effect.

| SMILES | Potency |
| --- | --- |
| C=CCN1c2ccccc2[C@]23C[C@@H](C(=O)OC)N(S(=O)(=O)c4cccs4)C2=NC(C(=O)OC)=C(C(=O)OC)[C@H]13 | inactive |
| CCOC(=O)N1C2=NC(C(=O)OC)=C(C(=O)OC)[C@@H]3N(C)c4ccc(OC)cc4[C@]23C[C@H]1C(=O)OC | inactive |
| COC(=O)CCC(=O)OC1(C)C(=O)C=C2C=C(C3CC3)N(CC3CC3)C=C2C1=O (stereo not given) | inactive |
| CCCCC1=CC2=CC(=O)C(C)(OC(=O)CC)C(=O)C2=CN1CC(C)C (stereo not given) | inactive |
| COc1cccc([C@@H]2Oc3ccc(Br)cc3[C@H](O)[C@@H]2O)c1 | inactive |
| CC#CCN1c2ccccc2[C@]23C[C@@H](C(=O)OC)N(C(=O)OCC)C2=NC(C(=O)OC)=C(C(=O)OC)[C@H]13 | inactive |
| COC(=O)C1(C(=O)OC)CC(CO)C(=O)[C@@H]1c1ccccc1 (stereo not given in full) | inactive |
| C=CCN1c2ccccc2[C@]23C[C@@H](C(=O)OC)N(S(=O)(=O)CCCC)C2=NC(C(=O)OC)=C(C(=O)OC)[C@H]13 | inactive |
| COC(=O)C1=C(C(=O)OC)[C@@H]2N(Cc3ccccc3)c3ccccc3[C@@]23C[C@@H](C(=O)OC)N(S(=O)(=O)c2ccc(C)cc2)C3=N1 | 1510 nM (active) |
| COc1ccc(-c2nc(-c3ccccc3)c(Nc3ccc4ccccc4c3)o2)cc1 | 1690 nM (active) |
| CCCCC1=CC2=CC(=O)C(C)(OC(=O)CC)C(=O)C2=CN1CCc1c[nH]c2ccccc12 (stereo not given) | inactive |
| COC(=O)C1=C(C(=O)OC)[C@@H]2N(Cc3ccccc3)c3ccccc3[C@@]23C[C@@H](C(=O)OC)N(S(=O)(=O)c2ccc(C#N)cc2)C3=N1 | 1690 nM (active) |
| COC(=O)C1=C(C(=O)OC)[C@@H]2Nc3ccccc3[C@@]23C[C@@H](C(=O)OC)N(C(=O)c2ccc(Br)cc2)C3=N1 | inactive |
| CC#CCN1c2ccccc2[C@]23C[C@@H](C(=O)OC)N(C(=O)c4ccc(Br)cc4)C2=NC(C(=O)OC)=C(C(=O)OC)[C@H]13 | inactive |
| CCCCC1=CC2=C(c3ccco3)C(=O)C(C)(OC(=O)c3ccc(OC)cc3)C(=O)C2=CN1C1CCCC1 (stereo not given) | inactive |
| CC#CCN1c2ccccc2[C@]23C[C@@H](C(=O)OC)N(C(=O)c4cccs4)C2=NC(C(=O)OC)=C(C(=O)OC)[C@H]13 | inactive |
| CCCCc1nc2c(c3c1C[C@H](C)OC3)CN(C(=O)NCCc1c[nH]c3ccccc13)CC2 | inactive |
| COC(=O)N[C@@H](c1cccc(C)c1)C(C(C)=O)C(=O)OC (stereo not given in full) | inactive |
| COC(=O)C1=C(C)N(Cc2ccco2)C(=O)N[C@@H]1c1ccco1 | inactive |
| COC(=O)CCC(=O)OC1(C)C(=O)C=C2C=C(C3CC3)N(C3CCCCC3)C=C2C1=O (stereo not given) | inactive |

| SMILES | Potency |
| --- | --- |
| COC(=O)[C@]1(C)C=C[C@@H](C)[C@H](c2ccccc2Br)N1C(=O)C(F)(F)F | inactive |
| CCCNC(=O)N1C2=NC(C(=O)OC)=C(C(=O)OC)[C@@H]3Nc4ccccc4[C@]23C[C@H]1C(=O)OC | inactive |
| CCCCC1=CC2=C(c3ccco3)C(=O)C(C)(OC(=O)c3ccc(OC)cc3)C(=O)C2=CN1CCc1c[nH]c2ccccc12 (stereo not given) | inactive |
| COC(=O)C1=C(C(=O)OC)[C@@H]2Nc3ccccc3[C@@]23C[C@@H](C(=O)OC)N(S(=O)(=O)c2c(C)noc2C)C3=N1 | inactive |
| COc1ccc(-c2nc3c(c4c2C[C@H](c2ccccc2)OC4)CN(S(=O)(=O)c2c(C)noc2C)CC3)c(C)c1 | 2130 nM (active) |
| CCN(CC)CCCN1C=C2C(=O)C(C)(OC(=O)c3cccs3)C(=O)C=C2C=C1CCCC(=O)OC (stereo not given) | inactive |
| CC#CCN1c2ccccc2[C@]23C[C@@H](C(=O)OC)N(C(=O)c4ccco4)C2=NC(C(=O)OC)=C(C(=O)OC)[C@H]13 | inactive |
| CCCCC1=CC2=CC(=O)C(C)(OC(=O)CC)C(=O)C2=CN1CCc1ccccn1 (stereo not given) | inactive |
| CC(C)Nc1oc(-c2ccccc2)nc1C=Cc1ccccc1 | 1900 nM (active) |
| O=C(C=Cc1ccc2c(c1)OCO2)c1ccccc1 | inactive |
| COC(=O)CCC(=O)OC1(C)C(=O)C2=CN(C(CO)CO)C(c3ccc(OC)cc3)=CC2=C(Br)C1=O (stereo not given) | inactive |
| C=CCN1C=C2C(=O)C(C)(OC(=O)c3cnc4ccccc4n3)C(=O)C=C2C=C1/C=C/COC (stereo not given) | inactive |
| CC1(C)O[C@@H]2[C@@H](O1)C(c1ccccc1)(c1ccccc1)OP(=O)(O)OC2(c1ccccc1)c1ccccc1 | inactive |
| c1ccc(-c2nc(-c3cccc4ccccc34)c(Nc3ccc4ccccc4c3)o2)cc1 | 1510 nM (active) |
| COC(=O)[C@H]1[C@@H](C)N(Cc2ccccc2)C(=O)N[C@H]1c1ccccc1 | inactive |
| COC/C=C/C1=CC2=CC(=O)C(C)(OC(=O)c3cnc4ccccc4n3)C(=O)C2=CN1C1CCCC1 (stereo not given) | inactive |
| CCN1C(=O)N[C@@H](c2cccs2)C(C(=O)OC)=C1C | inactive |
| CC1(OC(=O)C2CCCC2)C(=O)C=C2C=C(c3ccsc3)N(c3ccccc3)C=C2C1=O (stereo not given) | inactive |
| CC1(OC(=O)C2CCCC2)C(=O)C=C2C=C(c3ccsc3)N(c3ccc(CO)cc3)C=C2C1=O (stereo not given) | inactive |
| COC(=O)N1C2=C(c3ccccc3[C@@H]1CC(=O)Nc1ccc3ccc4cccc5ccc1c3c45)[C@@H]1C(=O)N(c3ccccc3)C(=O)[C@@H]1[C@H](C)C2 | 2130 nM (active) |
